The panel holds about 83,000 compounds, 20% with a hit somewhere; the sample as a whole holds those more often.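 Percent growth is the endpoint: 0 to 100 indicates growth inhibition (40 means 60% inhibition), 0 means no net growth, and negative values indicate cell death.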 Active and inactive are the calls of the source. Rule for the calls: active = growth percent below 10; inactive = the rest.
system: SN12C renal; test: NCI-60 one-dose screen, 48 h (100 = growth as untreated, 0 = no growth, -100 = all killed); conditions: 10 µM unless noted

| SMILES | growth |
| --- | --- |
| COc1cc2c3c(c4c5ccccc5[nH]c4c2c(OC)c1OC)C(=O)N(O)C3=O | 46.6% (inactive) |
| Cc1cc2nc3c4cc(O)ccc4n(CCN(C)C)c3nc2cc1C | 3.51% (active) |
| Cc1csc(Nc2nc(-c3ccc(Cl)cc3)nc(C(Cl)(Cl)Cl)n2)n1 | 94.1% (inactive) |
| Cc1cc(C)nc(NC(N)=NCCc2ccccc2)n1 | 45.1% (inactive) |
| COc1cc(-c2c(C#N)c(-c3cccs3)nc3c2c(-c2ccccc2)nn3-c2ccccc2)ccc1O | 89.2% (inactive) |
| CN1CCN(c2ccc3nc(-c4[nH]ncc4Nc4ncnc5c4OCCCN5)[nH]c3c2)CC1 | -59.5% (active) |
| COC(=O)[C@]12CC[C@@H](C)[C@H](C)[C@@H]1C1=CC[C@@H]3[C@@]4(C)C[C@@H](O)[C@H](O)[C@@](C)(CO)C4=CC[C@@]3(C)[C@]1(C)CC2 | -71.5% (active) |
| O=C(NO)c1ccc(Cn2c(=O)n(-c3ccccc3)c(=O)c3ccccc32)cc1 | 44.1% (inactive) |
| COC(=O)[C@]12CC[C@@H](C)[C@H](C)[C@@H]1C1=CC(=O)[C@@H]3[C@@]4(C)C[C@@H](O)[C@H](O)[C@@]5(C)COC(=C45)C[C@@]3(C)[C@]1(C)CC2 | 55% (inactive) |
| Cn1cc(-c2csc(-c3cn(CCN)c4ccc(F)cc34)n2)c2cccnc21 | 76% (inactive) |
| CN(C)CCCCC(C(=O)CBr)(c1ccccc1)c1ccccc1 | 20.8% (inactive) |
| CC/C=C\C[C@H]1CC=C2C(=O)C=C[C@@H]2CC=CCCCC(=O)O[C@@H](CCCCC)CC=C2C(=O)C=C[C@@H]2CC=CCCCC(=O)O[C@@H](CCCCC)CC=C2C(=O)C=C[C@@H]2CC=CCCCC(=O)O[C@@H](CCCCC)CC=C2C(=O)C=C[C@@H]2CC=CCCCC(=O)O1 | -10.5% [7.9 µM] (active) |
| Clc1ccc2c(NCCNc3nc(-c4ccccc4)cc(-c4ccccc4)n3)ccnc2c1 | -74.4% (active) |
| Cc1ccc(N(CC(=O)Nc2ccc(S(=O)(=O)N3CCC(N4CCCC4)CC3)cc2)S(=O)(=O)c2ccc(Cl)cc2)cc1 | -35.7% (active) |
| Oc1ccc(Nc2ccccc2)cc1 | 90.3% (inactive) |
| CCCCCCCCNc1cccc2c1C(=O)c1ccccc1C2=O | 97.6% (inactive) |
| Cc1cc(N(CCCNc2ccnc3cc(Cl)ccc23)Cc2ccco2)nc(N2CCN(C)CC2)n1 | 50.5% (inactive) |
| C=C1C(=O)O[C@H]2[C@H]1CC/C(Cn1cc(-c3ccc(OC)cc3)nn1)=C\CC[C@@]1(C)O[C@@H]21 | 0.315% (active) |

| SMILES | growth |
| --- | --- |
| O=c1[nH]c2c3ccncc3cc(-c3cccc(Cl)c3)c2c2cnccc12 | 57.1% (inactive) |
| O=C1CNCCN1 | 97.8% (inactive) |
| COc1ccc(/C=C/C(=O)NCC(C)O)cc1 (stereo unspecified) | 105% (inactive) |
| O=C1Nc2ccccc2/C1=C/c1cn(CCCn2c3ccccc3c(=O)c3ccccc32)c2ccccc12 | 92% (inactive) |
| Cn1cc(-c2csc(-c3c[nH]c4ccc(F)cc34)n2)c2cccnc21 | 64.5% (inactive) |
| Cc1cc(Cl)nc(N(CCCNc2ccnc3cc(Cl)ccc23)Cc2ccco2)n1 | 26.6% (inactive) |
| COc1cc(/C=C/c2cc(/C=C/c3ccc(O)c(OC)c3)n(-c3ccc(Cl)cc3)c(=O)n2)ccc1O | 80.8% (inactive) |
| CC1(c2ccccc2)OC1C(=O)O (stereo unspecified) | 106% (inactive) |
| COc1cc(/C=C2\C(=O)N(CC(O)COc3cc(O)c4c(=O)cc(-c5ccccc5)oc4c3)c3ccccc32)cc(OC)c1O (stereo unspecified) | 84% (inactive) |
| Oc1cccc2oc(=S)[nH]c12 | 98.6% (inactive) |
| COc1ccc2c(c1)c(-c1nc(-c3c[nH]c4ncccc34)cs1)cn2CCN | 78.2% (inactive) |
| C=C(C)[C@@H]1CC[C@]2(C(=O)N3CCCNCC3)CC[C@]3(C)[C@H](CC[C@@H]4[C@@]5(C)CCC(=O)C(C)(C)[C@@H]5CC[C@]43C)[C@@H]12 | 84% (inactive) |
| Cc1ccc(NC2CC(=O)N(c3c(C)cc(C)cc3C)C2=O)c(C)c1 (stereo unspecified) | 97.2% (inactive) |
| CC1c2ccccc2N(S(=O)(=O)c2ccccc2)C1C (stereo unspecified) | 105% (inactive) |
| Nc1ccc(Cl)cn1 | 107% (inactive) |
| CCc1nnc(NC(=O)c2ccoc2COc2ccccc2)s1 | 55.7% (inactive) |
| Nc1c2c(nc3ccc(Br)cc13)CC(c1ccccc1)CC2=O (stereo unspecified) | 51.3% (inactive) |
| CC(C)(C)n1cc(-c2ccnc(NCCCNS(=O)(=O)c3ccc(Cl)cc3)c2)c(-c2cccc(F)c2)n1 | 73.9% (inactive) |

— PubChem BioAssay (NCI)
